# ± gives the standard deviation.
# What was measured:
# Conditions in all cases: modulator concentration 10 µM
# [1] = tested on: RAW-Dual (murine macrophage reporter line); experiment: NF-kB reporter (SEAP) activity fold change vs agonist alone; higher = enhanced NF-kB activity
# Outline: (§1)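 In 384-well plates holding 50 000 RAW-Dual murine macrophage reporter cells per well, compound at 10 μM final was pre-incubated for 1 hour at 37 °C, after which a PRR agonist was added overnight. Supernatant SEAP read with QUANTI-Blue at 620 nm absorbance reported NF-κB, and Lucia luciferase read with QUANTI-Luc luminescence reported IRF. Fold change values come from dividing each reporter signal by the mean of agonist-only control wells on the same plate, averaged over replicate plates with propagated errors.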
# [2] = tested on: RAW-Dual (murine macrophage reporter line); experiment: IRF reporter (Lucia luciferase) activity fold change vs agonist alone; higher = enhanced IRF activity
# Outline: as §1
# [3] = tested on: RAW-Dual (murine macrophage reporter line); experiment: viability score (confluency relative to resting cells, overnight) (fraction); higher = more viable, active = viable (0.7 or more)
# Outline: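 A compound met the cutoff when both of two confluency masks exceeded 70% of resting cells. Those masks were made with IncuCyte software from IncuCyte images of RAW-Dual macrophages treated overnight at 10 μM final. This is the basis of the viability score, which is confluency relative to resting cells.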
# [4] = agonist: CpG ODN 1826 0.5 ug/mL
SMILES,"NF-kB reporter [1, 4]",NF-kB reporter ([1]; agonist: LPS 0.1 ug/mL),NF-kB reporter ([1]; agonist: MPLA […]),IRF reporter ([2]; agonist: 3'3'-cGAMP 10 ug/mL),IRF reporter ([2]; agonist: LPS 0.1 ug/mL),IRF reporter ([2]; agonist: MPLA […]),viability score [3]
Cc1c(C(=O)NN)sc(-c2ccccc2)c1C#N,0.868 ± 0.071,1.13 ± 0.074,0.987 ± 0.034,0.562 ± 0.071,1.08 ± 0.12,1.43 ± 0.29,0.998 (active)
O=C(CSc1nc2c(c(=O)n1-c1ccccc1)SCC2)N1CCN(c2ccccc2)CC1,0.985 ± 0.08,1.09 ± 0.057,1.14 ± 0.036,1.15 ± 0.081,0.879 ± 0.046,0.953 ± 0.076,1 (active)
Brc1ccc2ncnc(NCc3ccco3)c2c1,0.856 ± 0.14,1.98 ± 0.16,2.54 ± 0.3,0.373 ± 0.021,0.647 ± 0.12,0.7 ± 0.12,0.996 (active)
Oc1ccc(N=Cc2ccccc2F)cc1,0.861 ± 0.099,0.887 ± 0.079,1.1 ± 0.064,0.304 ± 0.012,0.686 ± 0.028,1.36 ± 0.14,0.879 (active)
O=C(c1cc(C(F)(F)F)cc(C(F)(F)F)c1)N1CCOCC1CO (configuration not stated),0.94 ± 0.053,1.03 ± 0.12,0.869 ± 0.099,0.969 ± 0.072,1.04 ± 0.092,0.989 ± 0.38,0.999 (active)
NC(=O)c1ncn([C@@H]2O[C@H](CO)[C@@H](O)[C@H]2O)c1O,0.723 ± 0.23,1.08 ± 0.069,0.898 ± 0.05,1.02 ± 0.085,1.04 ± 0.086,1.16 ± 0.094,0.998 (active)
O=C(C=Cc1ccco1)Nc1ccc(C(=O)O)cc1NC(=O)C=Cc1ccco1,0.691 ± 0.069,1.11 ± 0.061,0.932 ± 0.056,0.884 ± 0.028,1.27 ± 0.19,0.976 ± 0.27,1.02 (active)
CN1CCN(c2c(F)cc3c(=O)c(C(=O)O)cn4c3c2OCN4C)CC1,1.2 ± 0.34,1.09 ± 0.093,0.971 ± 0.099,0.958 ± 0.039,1.26 ± 0.15,1.25 ± 0.12,0.995 (active)
CN(C)C(CNC(=O)NCc1ccc(F)cc1)c1ccc2c(c1)CCO2 (configuration not stated),0.838 ± 0.048,1.09 ± 0.092,1.04 ± 0.055,1.12 ± 0.064,1 ± 0.062,0.804 ± 0.12,0.994 (active)
CC1=NN(c2ccc(C)c(C)c2)C(=O)/C1=N\Nc1cccc(-c2cccc(C(=O)O)c2)c1O.NCCO.NCCO,1.63 ± 0.31,1.28 ± 0.23,1.49 ± 0.14,0.601 ± 0.019,1.16 ± 0.098,1.2 ± 0.11,0.861 (active)
CCC(=O)N1c2ccccc2NC2=C(C(=O)CC(c3ccccc3F)C2)C1c1ccc(C)cc1 (configuration not stated),1.02 ± 0.12,1.07 ± 0.079,1 ± 0.064,0.985 ± 0.043,1.35 ± 0.3,1.07 ± 0.072,1.01 (active)
Cc1c(C#N)sc2nc(-c3ccccc3)nc(N=CN(C)C)c12,1.01 ± 0.086,1.05 ± 0.095,0.952 ± 0.027,0.94 ± 0.056,0.971 ± 0.078,1.03 ± 0.18,1 (active)
Cc1c(-c2ccccc2)oc2c(C(=O)OCCN3CCCCC3)cccc2c1=O.Cl,1.21 ± 0.31,1.01 ± 0.075,0.977 ± 0.067,0.883 ± 0.052,1.35 ± 0.22,1.35 ± 0.16,1.01 (active)
COc1cc(C=NN2C(=O)c3cccc4cccc(c34)C2=O)cc(Br)c1OC,1.02 ± 0.08,1.12 ± 0.062,0.967 ± 0.062,1.01 ± 0.032,1.51 ± 0.29,1.13 ± 0.17,1.01 (active)
COc1ccc(C=CC(=O)O)cc1OC,1.03 ± 0.077,1.1 ± 0.059,1 ± 0.022,1.03 ± 0.06,0.954 ± 0.078,0.973 ± 0.095,0.996 (active)
O=c1[nH]c(=O)n([C@H]2C[C@H](O)[C@@H](CO)O2)cc1F,1.65 ± 0.14,1.02 ± 0.12,1.11 ± 0.028,0.75 ± 0.042,0.923 ± 0.083,0.863 ± 0.067,0.669 (inactive)
Cc1ccc(-c2cc(-c3ccccc3)nc(NN=Cc3ccc(Br)cc3)n2)cc1,0.976 ± 0.18,1.08 ± 0.084,1.01 ± 0.12,1.11 ± 0.031,1.07 ± 0.1,1.4 ± 0.21,0.997 (active)
COc1cc2c(cc1OC)C1C(=O)c3ccc4c(c3OC1CO2)C=CC(C)(C)O4 (configuration not stated),0.92 ± 0.071,0.99 ± 0.096,1.55 ± 0.14,0.853 ± 0.04,1.62 ± 0.26,2.12 ± 0.42,0.986 (active)
CC12CCC3c4ccc(O)cc4CCC3C1CCC2OC(=O)CCC1CCCC1 (configuration not stated),1.02 ± 0.093,0.997 ± 0.09,0.867 ± 0.082,0.969 ± 0.03,1.15 ± 0.15,1.21 ± 0.14,0.98 (active)
CN1C(=O)OC(C)(C)C1=O,1.01 ± 0.12,1.09 ± 0.075,1.05 ± 0.03,1.04 ± 0.17,1.01 ± 0.14,0.957 ± 0.22,1 (active)
CCOc1ccccc1OCCCCOc1cccc(C)c1,0.871 ± 0.064,0.936 ± 0.071,0.995 ± 0.028,0.996 ± 0.12,0.878 ± 0.13,0.96 ± 0.29,0.998 (active)
Cl.Cl.Cn1cc(CNCC2CCN(c3ncc(C(=O)NO)cn3)CC2)c2ccccc21,1.84 ± 0.11,1.72 ± 0.15,2.69 ± 0.12,0.067 ± 0.0071,0.396 ± 0.025,0.692 ± 0.054,0.0605 (inactive)
c1ccc(OCc2nnc(-c3ccccc3)o2)cc1,1.15 ± 0.1,1.19 ± 0.09,1.14 ± 0.037,0.87 ± 0.078,0.937 ± 0.044,0.973 ± 0.076,0.999 (active)
Cc1ccc(OCC(=O)N2CCN(c3ccc(-n4cncn4)nn3)CC2)c(C(C)(C)C)c1,1.11 ± 0.13,0.971 ± 0.085,1.27 ± 0.037,0.964 ± 0.07,0.948 ± 0.099,0.87 ± 0.15,0.999 (active)
OCc1ccccc1OC1OC(CO)C(O)C(O)C1O (configuration not stated),1.13 ± 0.27,1.07 ± 0.094,1.05 ± 0.069,0.889 ± 0.03,1.22 ± 0.23,1.13 ± 0.19,1 (active)
Cc1cc(C(O)CNC(=O)c2ccc(C(F)(F)F)nc2)c(C)o1 (configuration not stated),1.25 ± 0.083,1.05 ± 0.085,1.01 ± 0.029,0.965 ± 0.049,1.04 ± 0.053,1.16 ± 0.11,1 (active)

# Reference: the supplement of paper PMC10646978
